# Screening data from PubChem BioAssay.
# Only a selection was taken, and hits are over-represented in it overall.
# G9a block: qHTS Assay for Inhibitors of Histone Lysine Methyltransferase G9a. 350,000 compounds, 8.8% hits. Potency, µM (highest dose often 102 µM), inactives show top-dose activity, negative = inhibition, hits mostly inhibitors. Histone-lysine N-methyltransferase EHMT2 (Homo sapiens), Q96KQ7. G9a H3K9 monomethylation, AlphaScreen, 2 h. AID 504332, 2011; also: % is scaled to controls: 0 for no effect and ±100 for the full control effect; nearly all actives have a fitted effect of over 75% in size
#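 Step 1: enzyme (final 20 nM) with compound, 15 min RT. Step 2: substrate peptide 500 nM and SAM 20 uM, 2 h RT. Step 3: anti-H3K9me1 antibody and AlphaScreen beads, 10 min, then plate read.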
# Glioma ERSR ind: qHTS for Inducers of the Endoplasmic Reticulum Stress Response (ERSR) in Human Glioma: qHTS | U87-MG GRP78 promoter luciferase reporter, 16 h | Potency, µM, for the others: at the top dose activation, hits mostly activators | AID 602332, 2012 | 420,000 compounds, 0.02% hits; also: series mostly up to about 76 µM; % of control where 0% means no effect; nearly all actives have a fitted effect of over 35% in size
#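 ERSR induction read as luciferase luminescence (Bright-Glo, 10 min at room temperature) in stably transfected human U87-MG glioma cells exposed to compounds for 16 h, using GRP78 as sensor.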
# VDR inhibitor: Inhibitors of the vitamin D receptor (VDR): qHTS; VDR-SRC2-3 peptide fluorescence polarization, 2 h; Potency, µM, without a hit: max response, negative = inhibition, actives largely listed as inhibitors; 400,000 compounds, 0.93% hits; AID 504847, 2011; also: % is scaled to controls: 0 for no effect and ±100 for the full control effect
#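 Reagent solutions, kept cold and dark, are dispensed first; compounds are then pinned in at 23 nl, plates briefly spun, and incubated 2 h at ambient temperature. Inhibition of VDR–SRC2-3 peptide binding is read by fluorescence polarization.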
# Sfp inh: qHTS Assay for Inhibitors of Bacillus subtilis Sfp phosphopantetheinyl transferase (PPTase); 4'-phosphopantetheinyl transferase ffp (Bacillus subtilis), Q9F4F7; Biochemical Sfp PPTase activity, qHTS; Potency, µM, for inactives: largest response in the series, negative = inhibition, most hits filed as inhibitors; 310,000 compounds, 3.5% hits; AID 1490, 2009;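 also: the enzyme is Sfp with the accession as filed and its product quenches rhodamine fluorescence; 0% = enzyme reaction without inhibitor and -100% = no enzyme wells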
#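 Fluorescence-quenching assay with 15 nM Sfp, 5 uM rhodamine-CoA and 12.5 uM BHQ-2-labelled ybbR peptide in pH 7.6 Hepes/MgCl2 buffer. Enzyme was pre-incubated with compound for 15 min at room temperature. Rate was taken from the 30-min fluorescence change (525/598 nm).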
# 12-LOX inh: Primary qHTS assay for inhibitors of human arachidonate 12S-lipoxygenase (ALOX12): Round 2. 580,000 compounds, 1.1% hits. Polyunsaturated fatty acid lipoxygenase ALOX12 (Homo sapiens), P18054. Potency, µM (titrated, usually from 108 µM), inactives show top-dose activity change, negative = inhibition, most hits filed as inhibitors. purified 12hLO, xylenol orange hydroperoxide absorbance; also: % is scaled to controls: 0 for no effect and ±100 for the full control effect
# Target sequence (P18054 whole entry, looked up): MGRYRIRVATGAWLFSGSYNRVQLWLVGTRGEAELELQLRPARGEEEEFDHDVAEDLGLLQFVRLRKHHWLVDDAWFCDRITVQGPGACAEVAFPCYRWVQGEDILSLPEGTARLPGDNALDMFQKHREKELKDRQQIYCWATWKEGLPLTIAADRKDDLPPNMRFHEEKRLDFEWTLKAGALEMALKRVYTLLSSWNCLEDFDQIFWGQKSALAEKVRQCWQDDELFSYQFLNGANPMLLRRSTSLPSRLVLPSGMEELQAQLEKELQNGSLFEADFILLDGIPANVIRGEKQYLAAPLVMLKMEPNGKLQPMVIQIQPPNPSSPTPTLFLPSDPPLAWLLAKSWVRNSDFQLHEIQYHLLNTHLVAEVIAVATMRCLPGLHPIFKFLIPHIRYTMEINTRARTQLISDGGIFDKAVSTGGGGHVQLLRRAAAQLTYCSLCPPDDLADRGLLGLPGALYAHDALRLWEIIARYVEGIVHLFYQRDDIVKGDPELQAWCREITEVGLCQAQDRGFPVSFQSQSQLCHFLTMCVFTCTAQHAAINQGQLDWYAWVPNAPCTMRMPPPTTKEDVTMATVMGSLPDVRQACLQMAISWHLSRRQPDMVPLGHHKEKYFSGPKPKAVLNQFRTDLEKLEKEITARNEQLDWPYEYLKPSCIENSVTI
#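 Hydroperoxide product was detected by ferrous iron/xylenol orange as the 573 to 405 nm absorbance ratio. Arachidonic acid at 40 uM (final) was turned over for 30 min at room temperature by 150 nM human 12hLO, pH 7.0 Hepes buffer, after 15 min compound preincubation.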
# * marks the source's active call; other numbers are inactive results; ? = inconclusive; . = not tested or not shown; ! = not confirmed by another sample; [ ] = remark or other dose. Calls follow the shape of the dose curve; as a rule, active = well fitted curve in the direction sought with a large enough effect; inconclusive = small, poorly fitted or top-dose-only effect, or another doubt; inactive = no such curve, though single readings can be large; an effect the other way counts as inactive or inconclusive. Potency is read from the fitted curve at half-maximal effect.
SMILES,G9a block,Glioma ERSR ind,VDR inhibitor,Sfp inh,12-LOX inh
Cc1nc2n(c1C(=O)NCCc1ccccc1)CCC(Nc1ccc(F)cc1)C2 (configuration not stated),.,.,.,.,16%[176 µM]
Cc1cccc(OCC(=O)N2CCC3(CC2)NC(=O)N(c2ccc(F)cc2)N3)c1,.,.,.,.,4.5µM*
CCn1c(SCC(=O)Nc2ccc(C(=O)O)cc2)nnc1-c1ccccc1Cl,.,.,.,.,-8%
CC(C)CN(C(=O)CSc1nc2ccccc2[nH]1)c1c(N)n(Cc2ccccc2)c(=O)[nH]c1=O,.,5%,.,.,2%
COc1ccc(/C=C(/C#N)C(=O)c2c(Cl)cccc2Cl)cc1,.,.,.,.,6.3µM*
CC1(Cc2ccc3c(c2)OCO3)CCCN(C(=O)CCCn2ccnc2)C1 (configuration not stated),.,.,.,.,32%
CCCCOc1ccc(/C(O)=C2/C(=O)C(=O)N(Cc3cccnc3)C2c2ccncc2)c(C)c1 (configuration not stated),45µM*,-4%,1%,2%,1%
CC(C)(C)c1ccc2cc(C(=O)NC3CC3)[nH]c2c1,.,.,.,.,-1%
CC1(C)OC2C(CO)OC(n3cnc4c(=S)nc(N)[nH]c43)C2O1 (configuration not stated),.,-2%,.,.,.
CCOC(=O)CN1C(=O)S/C(=C/c2ccco2)C1=O,?,-1%,?,28%,28%
OCCNc1nc(Nc2ccc(Br)cc2)nc2ccccc12,50µM*,?,6%,40µM*,?
CN1C(=O)C2(c3ccccc31)C1CCCC=C1C(C#N)=C(N)C2(C#N)C#N (configuration not stated),-46%[2.33 µM],-6%,1%,13µM*,45µM*
CC(CNC(=O)CN(C)CC(=O)Nc1ccccc1Br)c1ccccc1 (configuration not stated),45µM*,-3%,-10%,.,-21%
COc1cc(C(=S)N2CCOCC2)cc(Br)c1OS(=O)(=O)c1ccccc1,.,1%,-1%,7%,0%
CS(=O)(=O)N(CC(=O)NC1CCCCC1)Cc1ccc(F)cc1,-3%,-2%,2%,16%,0%
CC(C)c1cc(C(=O)Nc2ccc(NC(N)=O)cc2)c2ccccc2n1,.,.,.,.,3%
O=C(O)c1cc(S(=O)(=O)NC(Cc2c[nH]c3ccccc23)C(=O)O)ccc1Cl (configuration not stated),45µM*,-5%,-2%,-16%,-1%
COc1ccc(Nc2cnc3ccc(-c4ccccc4)nn23)cc1OC,.,.,.,.,-21%[176 µM]
COc1cccc(Cn2c(=O)c(-c3noc(C)n3)c3n(c2=O)CCCCC3)c1,.,.,.,.,7%
Nn1c(SCC(=O)NCCc2ccc(Cl)cc2)nnc1-c1ccco1,.,.,.,.,0%
O=C1CCCC2=C1C(c1ccccc1)C1C(=O)c3ccccc3C1=N2 (configuration not stated),?,-5%,2%,?,-18%
CCCN(CCC)c1ccc(CC(=O)NC(C)Cc2ccccc2)cc1 (configuration not stated),10µM*,-1%,1%,-2%,-15%
O=C(Cn1nc2n(c1=O)CCCCC2)Nc1ccc(Cl)cc1,.,.,.,.,37%
NC(=O)/C(=C/c1ccco1)NC(=O)c1ccc(Br)o1,.,-3%,-6%,.,30%
Cc1cccc(NN=C2c3ccccc3-c3ccccc32)c1,32µM*,11%,-8%,1%,-22%
SMILES,G9a block,Glioma ERSR ind,VDR inhibitor,Sfp inh,12-LOX inh
CN(C(=O)c1ccccc1)N(C)C(=O)c1ccccc1,.,.,.,.,-26%
O=C(O)c1cc(=O)c2cccc(O)c2[nH]1,-33%[2.33 µM],-4%,6%,79µM*!,-9%
Nc1nc(N)c2cc(Sc3ccc(Cl)cc3)ccc2n1,.,-14%,.,.,?
Cc1ccccc1NC(=S)NCc1ccc2c(c1)cc(C)n2C,-3%,-2%,-15%,-2%,?
O=C(CN1C(=O)/C(=C/c2ccco2)SC1=S)NC1CCS(=O)(=O)C1 (configuration not stated),40µM*,-8%,-12%,25µM*,?
CC(=O)Nc1cc(O)c2nonc2c1O,.,-11%,4.5µM*,.,.
COc1ccc(OCc2cc(C(=O)NCCN3CCCC(O)C3)no2)c(Cl)c1 (configuration not stated),-5%,11%,6%,15%,323%
CN(C)CCCOc1cccc(Cl)c1,14µM*,-4%,4%,-19%,?
CCN(CC)c1ccc(NC(=O)COc2ccc(N(C)S(=O)(=O)c3cccs3)cc2)cc1,7.9µM*,-4%,-18%,?,2%
COc1ccc(-c2cc(NC=O)c3ncc(-c4ccc(OC)c(OC)c4)n3c2)cc1OC,.,14%,.,.,-6%
CCOC(=O)N1CCN(C(=S)NC(=O)c2ccc(F)c(F)c2)CC1,45µM*,6%,6%,3%,-13%
COc1cc(NC(=S)NCCN2CCOCC2)cc(OC)c1OC,4%,-2%,-20%,-5%,-8%
O=C(CN1CCN(C(=O)c2cc(-c3ccccc3Cl)n[nH]2)CC1)N1CCCCC1,.,.,.,.,0%
Oc1ccc(C=NNc2nc3ccccc3s2)c(O)c1,.,-2%,20%,.,-4%
O=c1[nH]c(S)c(/C=C2\C=Nc3ccccc32)s1,14µM*,2%,?,?,-3%
COc1ccc(NC(=O)c2cc(Br)c(O)c(OC)c2)cc1,.,.,.,.,-27%
CCC(C)NC(=O)/C(=C/c1ccco1)c1ccccc1 (configuration not stated),-49%[12.7 µM],-2%,8%,3.2µM*,-68%
CC(=O)c1cc2c(cc1NC(=O)CCn1cnnn1)OCO2,40µM*,-2%,9%,32%,-4%
CN(C)c1ccc(CNC(=O)CN2C(=O)CSc3ccc(S(=O)(=O)N4CCCC4)cc32)cc1,11µM*,-2%,3%,.,3%
CC(C)NC(=O)/C=C/c1cccc(Cl)c1,.,.,.,.,-26%
O=C(NC(=S)NC1CCCCCC1)c1cncc(Br)c1,-5%[59 µM],7%,-12%,-3%,32µM*
Cc1ccc(-c2noc(-c3nc(Cc4ccc(F)cc4)no3)n2)cc1,.,.,.,.,32%
COc1ccc(NC(C)C(=O)N/N=C/c2ccccc2OCc2cccc(Br)c2)cc1 (configuration not stated),40µM*,0%,6%,5%,-2%
